Among all 290,000 compounds or so, about 150 (0.052%) were called active. The full list was thinned out, with actives kept by preference. Measured potencies and affinities stand elsewhere. Values without a mark were called inactive.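 Rule for the calls: active = inhibition of at least 50% with at least 30 cells and total cytoplasm GFP at most 10,000,000; inconclusive = under 30 cells or total GFP of 10,000,000 plus; inactive = the rest.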
The compounds below were run against G-protein coupled receptor 35 (Homo sapiens) (UniProt Q9HC97) (assay: GPR35 antagonists blocking zaprinast-driven arrestin recruitment, primary screen, imaging, U2OS, beta-arrestin-GFP, zaprinast agonist (AID 2058)). Settings: U2OS GPR35 beta-arrestin-GFP translocation imaging, zaprinast antagonism; at 10 µM; stronger effect = higher value.
Chain of G-protein coupled receptor 35 (Homo sapiens) (Q9HC97 whole entry, looked up): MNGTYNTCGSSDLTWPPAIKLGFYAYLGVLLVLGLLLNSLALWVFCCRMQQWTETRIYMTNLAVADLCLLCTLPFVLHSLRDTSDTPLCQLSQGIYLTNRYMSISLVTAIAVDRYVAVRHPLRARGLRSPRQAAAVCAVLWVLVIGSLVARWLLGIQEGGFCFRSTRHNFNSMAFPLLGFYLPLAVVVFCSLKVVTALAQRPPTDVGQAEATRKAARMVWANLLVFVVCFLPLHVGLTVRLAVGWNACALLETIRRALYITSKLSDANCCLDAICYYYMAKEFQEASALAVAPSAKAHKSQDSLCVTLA
`O=C1/C(=C/c2ccc(O)c([N+](=O)[O-])c2)SC(=S)N1Cc1ccccc1` showed an inhibition of 0.6%. Compound `O=C(NC1CCCC1)C(c1ccccn1)N(C(=O)c1csnn1)c1ccccc1` (stereo not drawn) has an inhibition of 13.8%. Compound `COc1cccc(CNS(=O)(=O)c2ccc3c(c2)N(C(C)=O)CCO3)c1` has an inhibition of -10.2%. Compound `S=c1[nH]nc(COc2ccccc2)n1/N=C/c1c(Cl)cccc1Cl` has an inhibition of 0.3%. Compound `CCCCOC(=O)c1ccc(NC(=O)c2cc(Cl)c(Cl)cc2C(=O)O)cc1` has an inhibition of -5.9%. In the case of `C/C=C(\C)C(=O)NCCN1C2=NC[C@@H](Cc3ccccc3)N2C[C@H]1Cc1ccc(O)cc1`, the inhibition is reported as 1%. With `C(/C=C/C=C/Nc1ccccc1)=Nc1ccccc1` the inhibition was 90.5% (active). `Cc1ccc(-c2nnc(N3CC(C)OC(C)C3)c3ccccc23)cc1` (stereo not drawn) gave an inhibition of 13.6%. Work on `COc1ccc([C@@H]2[C@H]3CN(C(C)=O)CC=C3C(C#N)=C(N)C2(C#N)C#N)c2ccccc12` yielded an inhibition of -18.9%. `CN1C2C=C3C(C#N)=C(N)C(C#N)(C#N)[C@@H](c4ccsc4)[C@@H]3C1CC2` (stereo partly drawn) was tested, and the inhibition was -6.4%. Work on `CCOC(=O)C1=C(Cc2ccc(C)cc2)C(=O)c2ccccc2C1=O` yielded an inhibition of 5%. `CCOc1ccccc1CN1CCN(Cc2cccc3nonc23)CC1CCO` (stereo not drawn) was tested, and the inhibition was 28.2%. For `O=C(c1cc(-c2ccccc2Cl)nc2ccccc12)N1CCOCC1`, the inhibition was 10.1%. `NS(=O)(=O)c1cccc(C(=O)NC2CCSc3ccccc32)c1` (stereo not drawn) gave an inhibition of -7.4%. With `CCOC(=O)N1CCN(C(=O)C2CCN(S(=O)(=O)c3ccc(OCC)cc3)CC2)CC1` the inhibition was 10.5%. In the case of `COC(=O)c1sc(S(=O)(=O)N2CCC(C)CC2)c(C(=O)OC)c1C`, the inhibition is reported as 10.9%. `COc1ccc(C(=O)/C=C/C(=O)N(CC(=O)NC2CCCCC2)CC2CCCO2)c(O)c1` (stereo not drawn) was tested, and the inhibition was 69.1% (active). `O=C(NNC(=S)Nc1ccc(F)cc1F)c1ccco1` was tested, and the inhibition was -12.7%. With `CC(C)NC(=O)/C(C#N)=C\c1ccc(N(C)C)o1` the inhibition was 50% (active). `CCSC1=NSC2=NC(=O)/C(=C\c3coc4ccccc4c3=O)C(=N)N12` showed an inhibition of 36.4%. In the case of `C[C@H](NC(=O)c1nc[nH]c1C(=O)N[C@H](C)c1ccccc1)C(=O)OC(C)(C)C`, the inhibition is reported as 5.8%. For `CCCCc1nc(SCC(=O)Nc2cccc(Cl)c2)n[nH]1`, the inhibition was -17%. Work on `Cc1ccc(NC(=O)c2nc[nH]c2C(=O)N[C@@H](C)c2ccccc2)cc1` yielded an inhibition of 53.8%. With `CC(C)c1ccc(C2C3CSCC=C3C(C#N)=C(N)C2(C#N)C#N)cc1` (stereo not drawn) the inhibition was -18.5%. `CC(NC(=O)NC1CCCCC1)c1ccccc1` (stereo not drawn) gave an inhibition of 5.6%. Work on `CCOc1ccccc1CNc1nnnn1C` yielded an inhibition of 2.8%. `COC(=O)c1ccc2c(c1)C(C)(C)C(/C=C/c1ccccc1O)=[N+]2C` was tested, and the inhibition was 18.9%. `CC(C)N(CCc1ccncc1)C(=S)Nc1ccc(F)c(Cl)c1` gave an inhibition of 4.6%. Compound `CC1=C(C(=O)OCc2ccccc2)C(c2ccccc2Cl)NC(=O)N1CCCCCC(=O)O` (stereo not drawn) has an inhibition of 0.1%. `CCOc1ccc(NC(=S)N(CCN2CCOCC2)Cc2cc3cc4c(cc3[nH]c2=O)OCCO4)cc1` was tested, and the inhibition was 6.4%. Work on `CCc1ccc(/C=C2/SC(=S)N(CCC(=O)Nc3cccc(C(=O)O)c3)C2=O)cc1` yielded an inhibition of -9.9%. For `Cc1nn(-c2ccccc2)nc1C(N)=O`, the inhibition was 12.1%. With `Cc1ccc2oc(C(=O)Nc3ccc(S(=O)(=O)Nc4ncccn4)cc3)c(C)c2c1` the inhibition was 18.7%. In the case of `Cc1cccc(NC(=O)C2CCN(S(=O)(=O)c3cccc4nonc34)CC2)c1`, the inhibition is reported as -1.2%. With `CN1CC=C2C(C#N)=C(N)C(C#N)(C#N)C(Cc3ccccc3)C2C1` (stereo not drawn) the inhibition was 53.4% (active). `CCc1c(C)sc(NC(=O)c2ccco2)c1C(=O)N1CCOCC1` was tested, and the inhibition was -15.5%. With `CC(C)S(=O)(=O)C1=NSC2=NC(=O)/C(=C\c3ccc(-c4cccc(C(=O)O)c4)o3)C(=N)N21` the inhibition was -1.8%. In the case of `Cc1oc(-c2ccccc2F)nc1CN1CCC(C(=O)NC2CC2)CC1`, the inhibition is reported as -1.6%. For `CC(=O)NNC(=O)CN1C(=O)/C(=C/c2ccccc2)SC1=S`, the inhibition was -0.2%. Work on `O=C(Nc1ccccc1F)C1CCCN(S(=O)(=O)c2ccc(-n3cnnn3)cc2)C1` (stereo not drawn) yielded an inhibition of 7.9%. `COc1cc(/C=N/NC(=O)CC2(C)OCCCO2)ccc1OCc1ccccc1` showed an inhibition of -7.2%. For `CN(C(=O)COC(=O)c1ccccc1NC(=O)c1ccco1)C1CCS(=O)(=O)C1` (stereo not drawn), the inhibition was 29.1%. In the case of `CCN1C=CC2=C(C#N)C(N)C(C#N)(C#N)C(c3ccccc3C(F)(F)F)C2C1` (stereo not drawn), the inhibition is reported as 12.6%. `Nc1c(C(=O)Nc2nccs2)sc2nc(-c3cccs3)cc(C(F)(F)F)c12` showed an inhibition of 14.2%. For `COc1ccc(NC(=O)/C(Cl)=C(/Cl)S(=O)Cc2ccccc2)cn1` (stereo not drawn), the inhibition was 9.5%. With `CCN1/C(=C/C=C/C=C/c2sc3ccccc3[n+]2CC)Sc2ccccc21` the inhibition was 58.9%. In the case of `COc1ccc(NC(=O)/C(Cl)=C(/Cl)S(=O)Cc2ccccc2Cl)cn1` (stereo not drawn), the inhibition is reported as 115% (active). In the case of `O=C(NCc1ccco1)C(=O)NCC1OCCCN1S(=O)(=O)c1ccc(Cl)cc1` (stereo not drawn), the inhibition is reported as -6.3%. `COc1cc(C(=O)Nc2ccc(C(N)=O)cc2)c([N+](=O)[O-])cc1OC` was tested, and the inhibition was 3%. For `O=C(/C=C/c1ccncc1)c1cc(Cl)ccc1O`, the inhibition was 96.6% (active). `CCOC(=O)N1CC=C2C(C#N)=C(N)C(C#N)(C#N)[C@H](c3ccc(OCC)c(OCC)c3)[C@H]2C1` showed an inhibition of -0.6%. In the case of `CC(C)C1=NN2C(=N)CC(=O)N=C2S1`, the inhibition is reported as -12.3%. For `CCN(CC)C(=O)c1ccc(-c2nnc(Nc3ccc(C(=O)NC)cc3)c3ccccc23)cc1`, the inhibition was 5%. For `Cc1[nH]c2ccccc2c1/C=C/c1cc[n+](C)cc1`, the inhibition was 71.2% (active). `CCCn1c(=O)[nH]c(=O)c2c1nc(-c1ccc(C(F)(F)F)cc1)n2CCOC` showed an inhibition of 2.1%. For `CCN(C(=O)C(C)OC(=O)C1C(C(=O)OC)=C(C)NC(C)=C1C(=O)OC)c1ccccc1` (stereo not drawn), the inhibition was -20.3%. `CC(C)c1ccc(/C=C2\NC(=S)N(Cc3cccnc3)C2=O)cc1` gave an inhibition of -2.8%. `COc1ccc(CNc2cc(C)nc3ccc(OC)cc23)cc1` showed an inhibition of 7.8%.

Source: PubChem BioAssay AID2058 (Sanford-Burnham Center for Chemical Genomics, 2009)
